The full list was thinned out, with hits kept by preference.
Giardia FBPA inh: qHTS Assay for Inhibitors of Fructose-1,6-bisphosphate Aldolase from Giardia Lamblia; A8B2U2; purified Giardia FBPA; Potency, µM (series often up to 59.6 µM), inactives show at the top dose activity, negative = inhibition, usual class: inhibitors; 0.71% of 290,000 active; also: potency is read from the fitted curve at half-maximal effect; % is scaled to controls: 0 for no effect and ±100 for the full control effect; nearly all actives have a fitted effect of over 55% in size
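Giardia FBPA (40 nM reagent) was preincubated 10 min at RT with compound (up to 57.5 uM final), then substrate plus GAPDH/TPI/NAD/arsenate coupling system with diaphorase/resazurin was added; resorufin fluorescence (525/598 nm) was read after 20 min.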
TbPYK inhibitor: qHTS of Trypanosoma Brucei Inhibitors | pyruvate kinase (Trypanosoma brucei), Q57TT1 | AID 624173, 2012 | Potency, µM (series often up to 76.8 µM), without a hit: top-dose activity, negative = inhibition, actives largely listed as inhibitors | 0.12% of 410,000 active | TbPYK enzyme, Kinase-Glo Plus ATP luminescence, 45 min; also: potency is read from the fitted curve at half-maximal effect; % is scaled to controls: 0 for no effect and ±100 for the full control effect; nearly all actives have a fitted effect of over 50% in size
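Enzyme and substrate buffer are dispensed first and compound is pin-transferred. ADP at 130 uM final then starts the reaction, which runs 45 min at room temperature. Detection reagent is added for 10 min before luminescence is imaged.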
Shiga inhibitor: A qHTS for Small Molecule Inhibitors of Shiga Toxin | Vero cells, Shiga toxin protein synthesis inhibition reporter | 9.2% of 290,000 active | inhibition, % at 38.7 µM | AID 2315, 2010; in the data active = inhibition mostly above about 28%, no sharp cut-off; inactive = mostly below about 43%; also: 0% is about no effect
LmPK inhibitor: qHTS Assay for Inhibitors of Leishmania Mexicana Pyruvate Kinase (LmPK); purified LmPK, Kinase-Glo ATP luminescence, 1 h; Potency, µM (series often up to 57.5 µM), inactives show top-dose activity change, negative = inhibition, usual class: inhibitors; Q27686; 0.37% of 290,000 active; also: potency is read from the fitted curve at half-maximal effect; % is scaled to controls: 0 for no effect and ±100 for the full control effect
Target sequence (Q27686 whole entry, looked up): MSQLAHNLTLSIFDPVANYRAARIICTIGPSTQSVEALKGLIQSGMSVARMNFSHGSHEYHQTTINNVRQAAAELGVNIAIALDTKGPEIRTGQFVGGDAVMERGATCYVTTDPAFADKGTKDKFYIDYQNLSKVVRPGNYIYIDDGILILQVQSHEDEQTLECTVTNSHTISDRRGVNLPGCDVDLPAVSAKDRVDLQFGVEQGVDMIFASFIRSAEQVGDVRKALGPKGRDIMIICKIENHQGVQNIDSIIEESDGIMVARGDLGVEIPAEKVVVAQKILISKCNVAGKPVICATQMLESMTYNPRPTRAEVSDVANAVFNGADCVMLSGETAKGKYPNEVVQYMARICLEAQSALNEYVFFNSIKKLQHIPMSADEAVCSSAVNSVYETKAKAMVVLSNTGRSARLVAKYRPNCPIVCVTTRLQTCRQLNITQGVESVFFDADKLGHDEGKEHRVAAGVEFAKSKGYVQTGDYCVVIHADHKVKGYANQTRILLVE
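Pyruvate kinase activity monitored as ATP production (luciferase luminescence). Conditions: 0.1 nM enzyme, 0.5 mM PEP, 0.1 mM ADP, 1 h, RT; normalized against uninhibited and no-enzyme wells.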
RE007 growth inh: qHTS Assay for Inhibitors of the HIV-1 protein Vpr; Potency, µM (series often up to 92.2 µM), for inactives: at the highest dose activity change, negative = less growth, hits mostly inhibitors; 0.21% of 360,000 active; S. pombe RE007 Vpr strain, BacTiter-Glo ATP luminescence, 24 h; active = well fitted falling curve with a large enough effect; inconclusive = small, poorly fitted or top-dose-only effect; inactive = no such curve, though single readings can be large or run the other way; also: potency is read from the fitted curve at half-maximal effect; % is scaled to controls: 0 for no effect and ±100 for the full control effect; nearly all actives have a fitted effect of over 50% in size
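Fission yeast strain RE007, carrying one chromosomally integrated HIV-1 vpr copy, was seeded at OD 0.01 in PMG+AL medium with 23 nL pinned compound. After 24 h at 30 °C and 99% humidity, viability was read by BacTiter-Glo luminescence.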
Cycloheximide cs: Cycloheximide Counterscreen for Small Molecule Inhibitors of Shiga Toxin. cell reporter, cycloheximide protein synthesis inhibition counterscreen. max response, %. 12% of 300,000 active. AID 2314, 2010; in the data active = max response mostly above about 13%, no sharp cut-off; inactive = mostly below about 14%; also: read at 38.3 µM for the half of the compounds with a filed dose; 0% is about no effect
The depositor's hits bear a star; [ ] = remark or other dose. Unless noted, calls follow the shape of the dose curve; as a rule, active = well fitted curve in the direction sought with a large enough effect; inconclusive = small, poorly fitted or top-dose-only effect, or another doubt; inactive = no such curve, though single readings can be large; an effect the other way counts as inactive or inconclusive.

For CCCCc1nc2c(c3c1C[C@H](C)OC3)CN(S(=O)(=O)c1c(C)noc1C)CC2 the results were Giardia FBPA inh 4%[12.9 µM] and LmPK inhibitor -1%[11.5 µM].
Screening O=C(N/N=C/c1ccco1)c1cc(-c2ccc(Cl)cc2)n[nH]1 returned Giardia FBPA inh -2%, TbPYK inhibitor -6%, Shiga inhibitor 10, LmPK inhibitor -1%, RE007 growth inh 75% and Cycloheximide cs -3.
COc1ccc([C@]23Cc4cc(OC)c(OC)cc4C(O2)C2=C(CC(C)(C)CC2=O)O3)cc1 was read as Giardia FBPA inh 8%[12.9 µM], Shiga inhibitor inactive, LmPK inhibitor -8%[11.5 µM] and Cycloheximide cs 2.
Screening COc1ccc(C2=CSC(/N=C/c3ccc(F)cc3)=NN2)cc1 returned Giardia FBPA inh -3%, TbPYK inhibitor 0%, Shiga inhibitor -4, LmPK inhibitor -4%, RE007 growth inh -13% and Cycloheximide cs 30*.
Screening COc1ccc(S(=O)(=O)N2CCN=C2SCc2cccc(C)c2)cc1 returned Giardia FBPA inh 2%, TbPYK inhibitor 1%, Shiga inhibitor 18, LmPK inhibitor -7%, RE007 growth inh 2% and Cycloheximide cs 0.
Screening COC(=O)c1sc(-c2ccc(C(C)(C)C)cc2)cc1NC(=O)CSCC(=O)O returned Giardia FBPA inh 17%, TbPYK inhibitor -2%, Shiga inhibitor 94, LmPK inhibitor 2%, RE007 growth inh -13% and Cycloheximide cs 15*.
Screening CCc1nnc(SCC(=O)Nc2ccc(Cl)cc2F)c2cc3occc3n12 returned TbPYK inhibitor -5%.
For COc1cc(/C=N/NC(=O)c2ccc3c(c2)OCCO3)cc(Cl)c1O the results were TbPYK inhibitor 5%, Shiga inhibitor 17, LmPK inhibitor -2%, RE007 growth inh 4% and Cycloheximide cs 23*.
Screening Cc1cc(C)cc(Nc2nc3ccc(C)cc3n3cnnc23)c1 returned Giardia FBPA inh -3%, TbPYK inhibitor 7%, Shiga inhibitor -4, LmPK inhibitor 20%, RE007 growth inh 7% and Cycloheximide cs -3.
O=C(N1CCOCC1)N1CCN(CC(O)COc2ccc3ccccc3c2)CC1 (stereo unspecified) was read as Giardia FBPA inh 6%, TbPYK inhibitor -1%, Shiga inhibitor -16, LmPK inhibitor 2%, RE007 growth inh 4% and Cycloheximide cs -1.
CCN(Cc1ccccc1)C(=O)CCS(=O)(=O)c1cc(Br)cc2c1N(C(=O)C1CC1)CC2 was read as TbPYK inhibitor -9%.
Screening O=C(Nc1cc2c(cc1Br)OCCO2)c1cccs1 returned Giardia FBPA inh -4%, TbPYK inhibitor 1%, Shiga inhibitor 181*, LmPK inhibitor -13%, RE007 growth inh -19% and Cycloheximide cs 42*.
For CC(=O)c1ccc(C(=O)Nc2sc3c(c2C(N)=O)CCN(Cc2ccccc2)C3)cc1 the results were Giardia FBPA inh inconclusive, Shiga inhibitor -1, LmPK inhibitor 0% and Cycloheximide cs -1.
For CCOC(=O)CN1N=C(/C=C/c2ccc(C)cc2)CCC1=O the results were Giardia FBPA inh -1%, TbPYK inhibitor -3%, Shiga inhibitor 47*, LmPK inhibitor 5%, RE007 growth inh 5% and Cycloheximide cs 21.
O=C1/C(=C/c2ccccc2)SC(=S)N1CCCC(=O)N1CCCCC1CCO (stereo unspecified) was read as TbPYK inhibitor 4%, Shiga inhibitor -3, LmPK inhibitor 11%, RE007 growth inh 4% and Cycloheximide cs 4.
`CCOC(=O)COc1cc2oc(=O)cc(C)c2cc1[N+](=O)[O-]` gave Giardia FBPA inh 3%, TbPYK inhibitor 2%, Shiga inhibitor -1, LmPK inhibitor -4%, RE007 growth inh 0% and Cycloheximide cs -3.
Screening COCC(=O)N1CCCC(N(C)CCc2ccc(OC)c(OC)c2)C1 (stereo unspecified) returned Giardia FBPA inh 5%, TbPYK inhibitor -22%, LmPK inhibitor 4%, RE007 growth inh -24% and Cycloheximide cs 18*.
c1ccc(-n2ncc3c(NCCN4CCOCC4)ncnc32)cc1 was read as Giardia FBPA inh -4%, TbPYK inhibitor -8%, Shiga inhibitor 72*, LmPK inhibitor 0%, RE007 growth inh 10% and Cycloheximide cs 22*.

Screening data deposited in PubChem BioAssay by National Center for Advancing Translational Sciences (NCATS).
